G9a block = qHTS Assay for Inhibitors of Histone Lysine Methyltransferase G9a; G9a H3K9 monomethylation, AlphaScreen, 2 h; Potency, µM (highest dose often 102 µM), usual class: inhibitors; 8.8% of 350,000 active; note: nearly all actives have a fitted effect of over 75% in size
Target sequence (Q96KQ7 913-1193 limits assumed): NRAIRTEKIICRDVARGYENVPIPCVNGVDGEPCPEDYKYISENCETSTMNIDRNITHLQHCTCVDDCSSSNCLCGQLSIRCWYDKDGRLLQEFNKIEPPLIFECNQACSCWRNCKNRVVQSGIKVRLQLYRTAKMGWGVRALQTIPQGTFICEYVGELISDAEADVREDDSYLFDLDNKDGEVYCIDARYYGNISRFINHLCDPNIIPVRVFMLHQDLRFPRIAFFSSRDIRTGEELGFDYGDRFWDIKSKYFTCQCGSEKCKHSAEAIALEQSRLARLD
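Readings reflect AlphaScreen signal from monomethyl-H3K9 antibody detection. HMT at 20 nM; substrate b-H3K9 500 nM; cofactor SAM 20 uM; 2 h RT reaction; compounds tested as titrations in qHTS with 15 min preincubation.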
CtBP-E1A blk = qHTS Assay for Inhibitors of the CtBP/E1A Interaction; activity change, % (no concentration beside the values); AID 651724, 2012; 0.49% of 340,000 active; AlphaScreen GST-E1A/His-CtBP binding, 1536-well; active compounds read low; CtBP / adenovirus E1A interaction (AlphaScreen); in the data active = activity change below about -65%; inconclusive = mostly about -30% to -63%
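Steps: dispense buffer (Tris pH 8.0, NaCl 300 mM, TCEP 1 mM, BSA, Tween 20); add 5X protein mix (GST-E1A, His-CtBP, 125 nM each); pin 23 nL compound; 2 h at 37 °C, dark; add 5X beads (50 ug/mL); 1 h; read.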
BAZ2B inh = qHTS Assay for Inhibitors of BAZ2B | Bromodomain adjacent to zinc finger domain protein 2B (Homo sapiens), Q9UIF8 | AlphaScreen BAZ2B-H3K14Ac peptide displacement | Potency, µM (doses to about 114 µM), hits mostly inhibitors | 4.4% of 360,000 active | AID 504333, 2011; note: nearly all actives have a fitted effect of over 60% in size
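BAZ2B (50 nM) with biotin-H3(5-23)K14Ac peptide (50 nM) in PBS pH 7.4, 0.01% Tween-20, preformed 30 min, then compound 30 min at room temperature; top concentration 110uM. AlphaScreen streptavidin donor/nickel chelate acceptor beads (10 ug/mL final), 20 min dark, signal read.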
Six1-Eya2 inh = qHTS Assay for Inhibitors of the Six1/Eya2 Interaction; Homeobox protein SIX1 (Homo sapiens) + Protein phosphatase EYA2 (Homo sapiens), …; activity change, % (concentration not given with the values); AID 651725, 2012; AlphaScreen GST-Six1/His-Eya2 binding, biochemical; active compounds read low; 0.56% of 360,000 active; in the data active = activity change below about -65%; inconclusive = mostly about -30% to -63%
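Homogeneous AlphaScreen proximity assay pairing GST-Six1 with His-tagged Eya2 (added as 5X mix: 250 nM and 500 nM) in 50 mM Tris pH 8.0, 300 mM NaCl, 1 mM TCEP. Glutathione donor and nickel acceptor beads; 1 h, 37 °C, dark.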
HP1b chromo inh = HTS for Inhibitors of HP1-beta Chromodomain Interactions with Methylated Histone Tails; Chromobox protein homolog 1 (Homo sapiens), P83916; AlphaScreen HP1-beta / biotin-H3K9me3 peptide binding; Potency, µM (top dose mostly 114 µM), hits mostly inhibitors; 0.56% of 390,000 active; AID 540317, 2011; note: nearly all actives have a fitted effect of over 70% in size
Target sequence (P83916 whole entry, looked up): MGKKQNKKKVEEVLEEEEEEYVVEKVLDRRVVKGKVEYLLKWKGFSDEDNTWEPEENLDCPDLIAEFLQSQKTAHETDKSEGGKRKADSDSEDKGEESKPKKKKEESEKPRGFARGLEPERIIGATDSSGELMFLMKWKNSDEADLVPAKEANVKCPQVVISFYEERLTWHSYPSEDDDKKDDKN
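Compound inhibition of the preformed complex between 50 nM HP1-beta and 50 nM biotinylated H3K9me3 peptide was read by AlphaScreen. Buffer was PBS pH 7.4 with 0.01% Tween-20. Incubations ran 30 min at room temperature, with 10 ug/mL donor/acceptor beads.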
JMJD2A Tudor inh = qHTS Assay for Inhibitors of JMJD2A-Tudor Domain. AlphaScreen JMJD2A-Tudor / H3K4me3 peptide binding. Potency, µM (top dose mostly 114 µM), actives largely listed as inhibitors. Lysine-specific demethylase 4A (Homo sapiens), O75164. 4.4% of 390,000 active. AID 504339, 2011; note: nearly all actives have a fitted effect of over 50% in size
A number is an active result; – = inactive; ? = inconclusive; · = no result given; [ ] = another dose, or the depositor's remark. Shown are actives, neighbours in structure and some others; about 10% of the full set was active somewhere. Unless noted, calls come from the whole dose curve; as a rule, active = well fitted inhibition curve with a large enough effect; inconclusive = small, poorly fitted or top-dose-only effect; inactive = no such curve, though single readings can be large or run the other way.

SMILES | G9a block | CtBP-E1A blk | BAZ2B inh | Six1-Eya2 inh | HP1b chromo inh | JMJD2A Tudor inh
Cc1ccc(C(=O)NC(=S)N(C)Cc2ccccc2)cc1 | · | · | · | – | – | –
CCOc1ccccc1Nc1nnc(SCC(=O)Nc2ccc3[nH]c(=O)[nH]c3c2)s1 | – | – | – | – | – | –
CCOC(=O)c1c(C)oc2ncnc(Nc3cccc(C(F)(F)F)c3)c12 | – | · | – | · | – | –
O=[N+]([O-])C(=C1NCCN1)C(Cl)=C(Cl)Cl | 56µM | · | – | – | – | –
CCOC(=O)C1=C(C)N=c2s/c(=C/c3ccc(OCC(=O)O)cc3)c(=O)n2C1c1ccc(F)cc1 (configuration not stated) | ? | – | ? | – | – | 79µM
CCN(CC)S(=O)(=O)c1cccc(N=Nc2sc(N)nc2C)c1 | 40µM | ? | 11µM | ? | ? | 35µM
COC(=O)/C=C1\N/C(=N\c2nc(C)cc(C)n2)N(c2ccc(C)c(C)c2)C1=O | ? | – | – | – | – | 28µM
CCSC(=Nc1ccccc1)C1=C(O)COC1=O | 35µM | – | ? | – | – | –
O=C(CCN1CCN(C(c2ccccc2)c2ccccc2)CC1)N/N=C/c1ccc(O)cc1O | ? | -73 | ? | – | – | 63µM
CCCCC[C@@H](C)N1C[C@H](COCc2ccccc2)Oc2cc(N3CCC[C@H]3CO)ccc2S1(=O)=O | · | – | · | – | · | ·
N#Cc1c(-n2ncnc2-c2ccccc2C(F)(F)F)sc2c1CCCCC2 | ? | · | ? | · | – | ?
CC(=O)OCC(NC(=O)C(C)NC(=O)OC(C)(C)C)C1OC(n2ccc(=O)[nH]c2=O)C(OC(C)=O)C1OC(C)=O (configuration not stated) | · | · | · | · | – | –
CCOC(=O)c1cc(S(=O)(=O)N2CCN(c3cc(Cl)ccc3C)CC2)[nH]n1 | 13µM | · | ? | · | – | ?
CC(=O)c1cccc(NC(=S)N2CCN(S(=O)(=O)c3ccccc3)CC2)c1 | 44.7µM | – | – | – | ? | –
C=CCN(c1ccccc1OC)S(=O)(=O)c1ccc(Cl)c(C(=O)NCc2ccco2)c1 | · | – | · | – | · | ·
COc1cccc(C2c3c(ncn(-c4ccccc4OC)c3=N)Oc3ccc4ccccc4c32)c1 (configuration not stated) | · | · | · | · | · | 56µM
O=C(Nc1nc2ccccc2s1)c1ccc(OCC2CCCO2)cc1 (configuration not stated) | – | – | – | – | – | –
FC(F)(F)c1cccc(CN2CCSCC2)c1 | 10µM | – | 56.2µM | – | ? | 22.4µM
Cc1cc(-n2c(SCC(=O)Nc3ccc(Br)cc3)nc3n[nH]c(C)c3c2=N)ccc1Cl | – | – | – | – | – | –
CCOc1cc(/C=C2\C(=O)N(Cc3ccc(C)cc3)C(C)=C2C(=O)OC)ccc1O | 8.9µM | – | ? | – | – | 25µM
O=C(N/N=C/c1ccccc1O)c1ccncc1 | – | -92 | 35µM | -92 | – | 50µM
O=C(Nc1ccccc1)SC1CCCCC1 | · | – | · | – | – | –
O=C(NCCCN1CCOCC1)c1ccc2c(c1)N(Cc1ccccc1F)C(=O)c1ccccc1S2=O (configuration not stated) | – | – | – | – | – | –
CC(C)c1ccc(N2C(=O)CC(NNC(=O)c3cccnc3)C2=O)cc1 (configuration not stated) | 56µM | – | – | – | – | –
CCc1c(C)sc(NC(=O)c2cc(C(C)C)on2)c1C#N | ? | – | – | – | – | –[11.4 µM]
SMILES | G9a block | CtBP-E1A blk | BAZ2B inh | Six1-Eya2 inh | HP1b chromo inh | JMJD2A Tudor inh
Cc1[nH]c2ccccc2c1/C=N/Nc1nc(Nc2ccc(F)cc2)nc(N2CCOCC2)n1 | ? | – | 50µM | – | – | –[11.4 µM]
O=C(NNC(=S)NC(=O)c1ccccc1)c1cccnc1 | 22.4µM | · | – | – | – | –
NC(=O)c1nsc(C(=O)N(c2cccc(F)c2)C(C(=O)NC2CCCC2)c2ccc(O)cc2)c1N (configuration not stated) | – | – | – | – | – | –
COc1ccc(NC(=O)c2c(C)noc2C)cc1S(=O)(=O)N1CCCCC1 | · | – | · | – | · | ·
CCOC(=O)N1CC=C2C(C#N)=C(N)C(C#N)(C#N)[C@H](c3ccsc3)[C@H]2C1 | 44.7µM | – | – | – | – | –
CC(C)c1ccc(C2NC(=O)c3c(sc4c3CCN(C)C4)N2)cc1 (configuration not stated) | ? | · | – | · | – | –
O=C(N/N=C/c1ccc(OC(=O)c2ccc(Br)cc2)cc1)c1ccncc1 | – | – | – | ? | – | ?
CCSc1oc(-c2ccc(F)cc2)nc1S(=O)(=O)c1ccc(C)cc1 | 18µM | · | – | · | – | –
C=CCOc1ccc(/C(O)=C2/C(=O)C(=O)N(CCCn3ccnc3)C2c2ccco2)cc1 (configuration not stated) | 20µM | · | 50.1µM | – | – | ?
Cc1cc(C=O)c(C)n1-c1cc(C(=O)O)cc(C(=O)O)c1 | · | – | 18µM | ? | 25µM | ?
COc1ccc(Cn2c(-c3ccco3)nc3oc4cc(OC)ccc4c(=O)c3c2=O)cc1 | 50.1µM | – | – | – | – | –
C#CCOCCOCCOCCNc1nc(N2CCN(C(=O)CCCCCCCCCCNC(=O)[C@@H](CCSC)n3cc(CCO)nn3)CC2)nc(N2CCN(C(=O)CCCCCCCCCCNC(=O)[C@H]([C@@H](C)CC)n3cc(CCCCN=C(N)N)nn3)CC2)n1 | –[2.33 µM] | – | 50µM | – | ? | 40µM
COc1ccc(-n2c(=O)cnc3cnc(Nc4ccccc4)nc32)cc1 | –[12.7 µM] | · | · | · | · | ·
S=C(NCCN1CCOCC1)N1CCN(c2cccc(Cl)c2)CC1 | 35.5µM | – | 28.2µM | – | – | 8.91µM
CS(=O)(=O)NN1C(=O)c2ccccc2NC1c1ccccc1 (configuration not stated) | – | · | – | – | – | –[11.4 µM]
CC(C)C(C(=O)Nc1ccc(N2CCOCC2)cc1)N1C(=O)c2ccccc2C1=O (configuration not stated) | – | – | – | – | – | –
O=C1/C(=C\c2ccc(O)cc2)SC(=S)N1Cc1ccccc1 | · | – | 50µM | – | ? | ?
c1ccc(-c2nc(-c3ccncc3)n[nH]2)nc1 | · | – | 2.5µM | -89 | – | 2.8µM
COc1cccc(CN(CC(=O)NCc2ccco2)C(=O)CNS(=O)(=O)c2ccccc2)c1 | – | – | – | – | – | –
CC(C)OCCCN1CN(S(=O)(=O)c2ccccc2)c2nc3ccccc3nc21 | 32µM | – | ? | – | – | –
O=[N+]([O-])c1ccc(N2CCN(c3ccccn3)CC2)c(Cl)c1 | – | – | – | – | – | –
O=[N+]([O-])c1ccc2nc(SCc3ccccc3Cl)sc2c1 | ? | – | – | – | – | ?
